# Compound activity deposited in PubChem by National Center for Advancing Translational Sciences (NCATS).
# Only some compounds are listed: those with a hit (about 11% of all), similar ones and a draw of the others.
# PNC inhibitor: blocks assembly of the perinucleolar compartment. PC3M PTB-GFP, PNC prevalence imaging, 16 h; active compounds read low. activity change (PNC), negative = inhibition, % at 10 µM. 140,000 tested, 3.1% active. AID 2417;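 active = readout at or below -70, meaning at least 70% loss of cells showing the perinucleolar compartment, a nuclear body marking cancer cells; inconclusive = readout between -30 and a set limit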;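 note: plate controls were DMSO wells for no effect and camptothecin positive control wells for full effect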
#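 Read-out is percentage of cells bearing a perinucleolar compartment, from automated 20x imaging of fixed, Hoechst-stained PC3M PTB-GFP cells. Cells were seeded 4 h, then exposed 16 h to compound (23 nl of library stock) in duplicate plates.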
# IMPase Li cell: IMPase inhibition in cells with lithium potentiation; CHO-M1 cells, IP1 TR-FRET (IP-One), carbachol + lithium; Potency, µM (series often up to 59.4 µM), inactives show at the top dose activity, negative = IMPase inhibition, actives largely listed as inhibitors; 210,000 tested, 0.35% active; AID 1457; active = well fitted inhibition curve with a large enough effect; inconclusive = small, poorly fitted or top-dose-only effect; inactive = no such curve, though single readings can be large or run the other way;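 note: IP1 builds up when IMPase is blocked and the TR-FRET signal falls; potency is the fitted concentration of half-maximal effect; plate controls were basal vehicle for no effect and high inhibitor control for full effect; nearly all actives have a fitted effect of over 50% in size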
#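 CHO cells stably expressing M1 receptor (2000/well, cultured 16–30 h) treated 30 min at 37C with compound plus low lithium. Cytosolic IP1 by TR-FRET (665/620 ratio and 620 channel) after 10 min lysis; AC50 by Hill fit.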
# IMPase cell inh: cell-permeable inhibitors of inositol monophosphatase (IMPase). inhibition (IP1 accumulation), % at 46.1 µM. P97697. 120,000 tested, under 10 active. AID 901. CHO-M1 cells, IP1 accumulation, HTRF TR-FRET ratio; active = well fitted curve in the direction sought with a large enough effect in the signal ratio, not every such curve was filed as active; inconclusive = small, poorly fitted or top-dose-only effect, or a change in a side signal; inactive = no such curve, though single readings can be large or run the other way; the % refers to the signal ratio;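 note: cells stimulated with carbachol in lithium chloride buffer; plate controls were DMSO basal wells for no effect and reference inhibitor wells for full effect; higher means more IMPase inhibition seen as more IP1 and lower FRET ratio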
# Target sequence (P97697 whole entry, looked up): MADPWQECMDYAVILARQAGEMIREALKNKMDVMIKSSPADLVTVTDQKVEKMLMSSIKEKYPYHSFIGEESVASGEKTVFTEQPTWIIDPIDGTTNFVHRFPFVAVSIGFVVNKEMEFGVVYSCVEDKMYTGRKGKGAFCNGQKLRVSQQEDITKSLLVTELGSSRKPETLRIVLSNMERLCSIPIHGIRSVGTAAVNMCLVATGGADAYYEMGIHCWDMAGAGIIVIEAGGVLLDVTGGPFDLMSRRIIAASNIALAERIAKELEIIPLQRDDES
#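 Seeded CHO-M1 cells were dosed with compound at up to 46 uM, stimulated with carbachol for 30 min, then lysed in IP-One detection reagents. Higher IP1 lowers the TR-FRET signal.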
# ALDH1A1 block: ALDH1A1 (human) enzyme inhibition | P00352 | Purified ALDH1A1, NADH fluorescence, propionaldehyde substrate | Potency, µM (highest dose often 75.3 µM), for the others: top-dose activity, negative = inhibition, actives largely listed as inhibitors | 220,000 tested, 7.3% active | AID 1030;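 note: potency is the fitted concentration of half-maximal effect; plate controls were no enzyme wells and a reference inhibitor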
# HPGD inh: blocks human HPGD enzyme activity. Potency, µM, for the others: at the highest dose activity change, negative = inhibition, usual class: inhibitors. 150,000 tested, 4.3% active. purified HPGD, NADH fluorescence kinetic, PGE2 substrate. P15428. AID 894; note: potency is the fitted concentration of half-maximal effect
# Target sequence (P15428 whole entry, looked up): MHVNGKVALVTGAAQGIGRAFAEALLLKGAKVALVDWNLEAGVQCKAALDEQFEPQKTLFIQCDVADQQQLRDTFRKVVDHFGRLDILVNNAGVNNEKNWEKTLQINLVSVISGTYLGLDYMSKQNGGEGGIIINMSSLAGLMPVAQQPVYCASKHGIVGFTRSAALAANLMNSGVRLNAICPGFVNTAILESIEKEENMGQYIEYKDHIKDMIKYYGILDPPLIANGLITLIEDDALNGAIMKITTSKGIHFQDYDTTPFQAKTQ
#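 NADH formation kinetics: reaction with 30 uM PGE2 and 1 mM NAD+ (final), 20 nM enzyme, Tris-HCl pH 8 with Tween 20, after 15 min compound preincubation at room temperature. Fluorescence change, last versus first of five reads.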
# * marks the source's active call; other numbers are inactive results; ? = inconclusive; nt = no result given; [ ] = another dose, or the depositor's remark. Unless noted, calls come from the whole dose curve; as a rule, active = well fitted inhibition curve with a large enough effect (not every such curve was filed as active); inconclusive = small, poorly fitted or top-dose-only effect, or another doubt; inactive = no such curve, though single readings can be large or run the other way. Unless noted, % is set by controls: 0 for no effect and ±100 for the full control effect.
SMILES,PNC inhibitor,IMPase Li cell,IMPase cell inh,ALDH1A1 block,HPGD inh
CCOC(=O)C1Cn2c(nc3c(c2=O)C2(CCCC2)Cc2ccccc2-3)S1 (configuration not stated),-103*,10%[38.3 µM],4,?,?
CC1=Nn2c(nnc2-c2ccco2)SC1,-19,4%[38.3 µM],-17,18µM*,32µM*
COc1ccccc1NC(=O)C1=C(C)Nc2nc(CCCO)nn2C1c1ccc2c(c1)OCO2 (configuration not stated),-13,26%[38.3 µM],2,14µM*,?
O=C(CCn1c(=O)[nH]c2ccsc2c1=O)Nc1ccc(F)c(F)c1,42,10µM*,3,-8%,?
COc1cc2c3nnc(-c4ccccc4)c-3cn(Cc3ccc(F)cc3)c2cc1OC,nt,30%,nt,?,nt
CCn1cc(C(=O)NCC2CCCO2)c(=O)c2cc(S(=O)(=O)N3CCCCCC3)ccc21 (configuration not stated),-8,10%[38.3 µM],8,4.5µM*,-12%
COc1ccc(-c2cc(C(F)(F)F)nc(SCC(=O)N3CCCCC3)n2)cc1OC,nt,nt,-5,nt,nt
O=C(c1ccc(Cl)cc1)N1CCCOC1,33,17%[38.3 µM],-2,18%,8.9µM*
COc1ccc(-n2c(=S)[nH]c3cc(C(=O)NC4CCCCC4)ccc3c2=O)c(OC)c1,nt,14%,nt,0.1µM*,nt
COc1ccc(C(=O)CCN(C)C)c2ccccc12,nt,1%,nt,0.028µM*,-29%
c1ccsc1,nt,16%,nt,8%,-15%
CC(=O)N1CCN(c2ccc(NC(=O)C(C)Oc3ccc(Cl)cc3Cl)cc2)CC1 (configuration not stated),?,66%[38.3 µM],12,?,20µM*
Cc1cc(SCC(=O)c2cc(C)n(C)c2C)nc2ccccc12,?,5%,nt,-13%,-20%
CCOc1ccc(Nc2ncnc3c2cnn3Cc2ccccc2)cc1,-12,7%[38.3 µM],5,11µM*,?
Cc1ccc(OCc2nc3ccccc3n2Cc2ccccc2Cl)cc1,nt,nt,4,nt,nt
CCOCC(=O)N1CCN(c2cccc(Cl)c2)CC1,nt,-1%,nt,3.2µM*,nt
COc1ccc(N2C(=O)C3CCCN3C2c2ccc(C)cc2)cc1 (configuration not stated),32,-5%[38.3 µM],3,20µM*,0%
CCCCCCCCCCC/C=C\C/C=C\CCCC(=O)O,nt,7%,nt,11%,-8%
CCCn1c(C)nc2c(NC3CCN(Cc4ccccc4)C3)nc(C)nc21 (configuration not stated),nt,12%,nt,-8%,-9%
Cn1c(CO)cnc1SCc1ccc([N+](=O)[O-])cc1,6,-3%[38.3 µM],-4,28µM*,-2%
O=[N+]([O-])c1ccc(NCCCNS(=O)(=O)c2ccc(Cl)cc2)c(Cl)c1,-21,20%[38.3 µM],10,1%,-14%
Cc1ccc(C)c(Cn2c(O)c(N=NC(=S)Nc3ccccc3F)c3ccccc32)c1,nt,1%,nt,13µM*,nt
Cn1c2ccccc2c2c3c(c4c5ccccc5n(CCC#N)c4c21)CNC3=O,nt,3.5µM*,nt,-1%,nt
O=C(NC(=S)Nc1cccc(Cl)c1N1CCCCC1)c1cccs1,-108*,26%[38.3 µM],4,-3%,-4%
Cc1ccc(C(=O)NC2CC3CCCC(C2)N3C(=S)NCc2ccco2)cc1 (configuration not stated),nt,9%,nt,22µM*,nt
SMILES,PNC inhibitor,IMPase Li cell,IMPase cell inh,ALDH1A1 block,HPGD inh
COc1ccc(OC)c(NC=C2C(=O)OC(C)(C)OC2=O)c1,83,-1%[38.3 µM],5,0.18µM*,-18%
CCC1(C)C(Nc2c(C)cccc2C)=NC(=S)N1c1ccc(NC(C)=O)cc1 (configuration not stated),9,nt,-2,3%,nt
CCN(CC)C(=O)Cn1c(=O)n(CCCCCC(=O)Nc2ccccc2)c(=O)c2sccc21,-113*,4%,nt,0%,-5%
O=C(O)c1n[nH]c2c1CCCC2,20,19%[38.3 µM],-17,4%,0%
[C-]#[N+]/C(C#N)=C\c1cc(C(C)(C)C)c(O)c(C(C)(C)C)c1,nt,19%,nt,-11%,-23%
Cc1cccc(NC(=O)c2ccc(N(Cc3ccccc3)S(C)(=O)=O)cc2)c1,nt,nt,1,nt,nt
O=C([C@H](Cc1ccccc1)NS(=O)(=O)c1ccc(Cl)cc1)N1CC[C@@]2(O)CCCC[C@H]2C1,-16,5%[38.3 µM],-1,?,4%
COCCn1c(=O)c(-c2ccc(Cl)cc2)nc2cnc(N3CCOCC3)nc21,nt,-22%,nt,?,nt
O=C(NC(=S)Nc1ccc2oc(-c3ccncc3)nc2c1)c1ccccc1F,nt,5.6µM*,nt,?,nt
CCCn1c2c(c(O)c(C(=O)Nc3ccc(OC)cc3)c1=O)CCCC2,-27,-5%[38.3 µM],3,?,?
CCCN(CCC)C(=O)SCC,nt,-4%,nt,8%,-2%
NNC(=O)CNS(=O)(=O)c1ccc([N+](=O)[O-])cc1,nt,0%,nt,?,nt
Cc1ccc(S(=O)(=O)Cc2ccc(C(=O)NCc3ccc4c(c3)OCO4)o2)cc1,-107*,19%[38.3 µM],2,10µM*,-13%
C#CCCCO/N=C1/[C@H]2O[C@@H]2[C@@H](O)[C@H]2[C@H]1CCn1c(=O)n(C)c(=O)n12,nt,nt,nt,17%[13.5 µM],nt
CCSc1nc2c(c(=O)[nH]c(=O)n2C)n1C/C=C(/C)Cl,28,25%[38.3 µM],22,14µM*,?
O=C(CN1CCCCCC1)Nc1cccc(Br)c1,26,-1%[38.3 µM],-1,-9%,-19%
O=S(=O)(c1ccc(NC(=S)N/N=C/c2ccc(N3CCOCC3)cc2)cc1)N1CCOCC1,-13,4%,nt,?,?
O=C(N/C(=C\c1ccccc1)C(=O)N1CCCCCC1)c1ccccc1,nt,3%,nt,-4%,nt
CC(N)=NCCC[C@H](N)C(=O)O,nt,12%,-2,1%,2%
COc1ccc(Cc2nnc(N)s2)cc1,9,-1%[38.3 µM],1,?,28µM*
N#Cc1cnn(-c2cccc(Cl)c2)c1N,nt,1%,nt,1%,nt
COC(=O)N1C(C)=Cc2ccccc2C1C/C(C)=C/C(C)=O (configuration not stated),nt,18%,nt,10%,-8%
CN1CCN(S(=O)(=O)c2ccc3c4c(cccc24)C(=O)N3)CC1,-91*,-17%[38.3 µM],2,?,?
CC(C)COC(=O)/C(C#N)=C/c1c[nH]c2ccccc12,?,12%,4,?,-7%
COc1ccc(Cc2nnc(NC(=O)Cc3cccs3)s2)cc1OC,-100*,2%,-10,?,?
